In a collection of fitness landscapes (doi:10.1016/j.celrep.2020.107928):
Over roughly 81,000 sequences, “one-hybrid fitness for binding NBS DNA” has its median near -0.1; the highest 2% begin near 0.36. For the sample, the highest values were picked, then their nearest neighbours and some sequences at random.

B1: Caulobacter ParB omega fusion; a variant is named by its letters at X, in order, B8GW30 (parent)
chain: MESVVVGEPGMSEGRRGLGRGLSALLGEVDAAPAQAPGEQLGGSREAPIEILQRNPDQPRRTFREEDLEDLSNSIREKGVLQPILVRPSPDTAGEYQIVAGERAWRAAQRAGLKTVPIMVRELDDLAVLEIGIIENVQRADLNVLEEALSYKVLMEKFERTQENIAQTIGKSXSHVANXMRLLXLPDEVQSYLVSGELTAXHARAIAAAADPVALAKQIIEGGLSVRETEALARKAPNLSAGKSKGGRPPRVKDTDTQALESDLSSVLGLDVSIDHRGSTGTLTITYATLEQLDDLCNRLTRGI

Variants of: B1
Test: one-hybrid fitness for binding NBS DNA (the Noc-binding site; scaled: cognate 1, non-cognate 0); higher = stronger binding
Conditions: with NBS DNA site
Method in brief: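 Selection: bacterial one-hybrid in E. coli USO, HIS3 reporter with the site 19 bp from the promoter, 48 hours at 37°C on M9-minus-histidine plus 0.1 mM IPTG and 5 mM 3-AT. Libraries were Caulobacter ParB with four randomised specificity codons, sequenced on Illumina before and after selection. Fitness is the rescaled log change in variant-to-wild-type read ratio, anchored to the cognate and non-cognate sites.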

Row | Variant | one-hybrid fitness for binding NBS DNA
1 | DSDF | ≤ 0.2
2 | RWRC | ≤ 0.2
3 | PLVT | ≤ 0.2
4 | DMHW | ≤ 0.2
5 | TRSF | ≤ 0.2
6 | IKKC | ≤ 0.2
7 | QHLP | ≤ 0.2
8 | QTLR | 0.639
9 | QTLN | ≤ 0.2
10 | QILR | 0.335
11 | QHLR | 0.445
12 | QHLH | ≤ 0.2
13 | QCLR | 0.562
14 | QTLH | 0.223
15 | QPLR | ≤ 0.2
16 | WSWT | ≤ 0.2
17 | AVHS | ≤ 0.2
18 | GHKE | ≤ 0.2
19 | MTRR | 0.273
20 | QQAN | ≤ 0.2
21 | QQYR | 0.578
22 | DQYR | ≤ 0.2
23 | QQRE | 0.332
24 | QQAR | 0.654

Row | Variant | one-hybrid fitness for binding NBS DNA
25 | QQHF | ≤ 0.2
26 | QQHR | 0.683
27 | DQRR | ≤ 0.2
28 | QQHG | ≤ 0.2
29 | QQRR | 1.09
30 | QQAP | ≤ 0.2
31 | QQYP | ≤ 0.2
32 | KIQL | ≤ 0.2
33 | YWII | ≤ 0.2
34 | AFHM | ≤ 0.2
35 | TVSR | ≤ 0.2
36 | PDRQ | ≤ 0.2
37 | TNMG | ≤ 0.2
38 | QQLG | ≤ 0.2
39 | QQGK | ≤ 0.2
40 | QQCK | ≤ 0.2
41 | QQFR | 0.491
42 | QQLR | 0.567
43 | QQCR | 0.63
44 | QQGR | 0.672
45 | NQFR | ≤ 0.2
46 | QQCD | ≤ 0.2
47 | QQGC | ≤ 0.2
48 | QQLM | ≤ 0.2

Row | Variant | one-hybrid fitness for binding NBS DNA
49 | TPFT | ≤ 0.2
50 | ATSG | ≤ 0.2
51 | VDTI | ≤ 0.2
52 | HTCG | ≤ 0.2
53 | PHKP | ≤ 0.2
54 | NAEM | ≤ 0.2
55 | IYRA | ≤ 0.2
56 | LQHD | ≤ 0.2
57 | WGPQ | ≤ 0.2
58 | LPFS | ≤ 0.2
59 | QQWM | ≤ 0.2
60 | QQEG | ≤ 0.2
61 | QQQP | ≤ 0.2
62 | QQSC | ≤ 0.2
63 | QQEY | ≤ 0.2
64 | QQWY | ≤ 0.2
65 | QQSG | ≤ 0.2
66 | QQWR | 0.514
67 | QQSR | 0.635
68 | QQER | 0.426
69 | QQQD | ≤ 0.2
70 | QQQR | 0.586
71 | YILL | ≤ 0.2
72 | KDKK | ≤ 0.2

Row | Variant | one-hybrid fitness for binding NBS DNA
73 | ANDS | ≤ 0.2
74 | PLNC | ≤ 0.2
75 | EYLC | ≤ 0.2
76 | RVEC | ≤ 0.2
77 | GVRI | ≤ 0.2
78 | ESSI | ≤ 0.2
79 | DESV | ≤ 0.2
80 | QRGH | 0.616
81 | QMGS | 0.42
82 | QRGF | 0.33
83 | QSGS | 0.358
84 | QPGN | ≤ 0.2
85 | QMGN | ≤ 0.2
86 | QRGN | 0.418
87 | QPGS | ≤ 0.2
88 | QCGS | 0.487
89 | QMGP | ≤ 0.2
90 | QCGN | ≤ 0.2
91 | QCGH | 0.282
92 | NPLC | ≤ 0.2
93 | QMPM | ≤ 0.2
94 | ANEK | ≤ 0.2
95 | DSVS | ≤ 0.2
96 | KKWY | ≤ 0.2

Row | Variant | one-hybrid fitness for binding NBS DNA
97 | CPMG | ≤ 0.2
98 | LRFA | ≤ 0.2
99 | LPEF | ≤ 0.2
100 | WQTP | ≤ 0.2
101 | ANVT | ≤ 0.2
102 | ITKV | ≤ 0.2
103 | TWPS | ≤ 0.2
104 | FCRR | 0.277
105 | LVQT | ≤ 0.2
106 | QSGQ | ≤ 0.2
107 | QCGQ | 0.24
108 | QRGP | 0.301
109 | QRGC | 0.402
110 | QRGM | 0.436
111 | QRGS | 0.7
112 | QPGC | ≤ 0.2
113 | QCGM | ≤ 0.2
114 | QSGM | ≤ 0.2
115 | QRGD | 0.293
116 | QRGQ | 0.435
117 | QCGC | 0.244
118 | VHHD | ≤ 0.2
119 | KQFT | ≤ 0.2
120 | IGSG | ≤ 0.2

Row | Variant | one-hybrid fitness for binding NBS DNA
121 | ERAV | ≤ 0.2
122 | LHVR | ≤ 0.2
123 | AGVC | ≤ 0.2
124 | QSQV | ≤ 0.2
125 | LPLC | ≤ 0.2
126 | DDTM | ≤ 0.2
127 | HYPY | ≤ 0.2
128 | IAHC | ≤ 0.2
129 | SVFR | ≤ 0.2
130 | YVTV | ≤ 0.2
131 | PPVI | ≤ 0.2
132 | KLLL | ≤ 0.2
133 | QRPG | ≤ 0.2
134 | QAPT | 0.23
135 | QRIP | ≤ 0.2
136 | QCIT | 0.432
137 | QRIT | 0.678
138 | QRPT | 0.576
139 | QPIT | ≤ 0.2
140 | QSIT | 0.353
141 | RPKK | ≤ 0.2
142 | VPVE | ≤ 0.2
143 | TFHR | ≤ 0.2
144 | VTIG | ≤ 0.2

Row | Variant | one-hybrid fitness for binding NBS DNA
145 | DETM | ≤ 0.2
146 | LSSE | ≤ 0.2
147 | IPSD | ≤ 0.2
148 | QSKH | 0.587
149 | QIKS | 0.497
150 | QCKS | 0.711
151 | QPKS | ≤ 0.2
152 | QSKS | 0.645
153 | QSVH | ≤ 0.2
154 | QNKS | 0.355
155 | QIVS | ≤ 0.2
156 | QSDH | ≤ 0.2
157 | QIKN | 0.223
158 | TVQG | ≤ 0.2
159 | DATH | ≤ 0.2
160 | YDTE | ≤ 0.2
161 | TATG | ≤ 0.2
162 | KRHE | ≤ 0.2
163 | MHPT | ≤ 0.2
164 | RINQ | ≤ 0.2
165 | QTFF | ≤ 0.2
166 | QTAR | 0.768
167 | QTFR | 0.584
168 | QTAQ | 0.251

Row | Variant | one-hybrid fitness for binding NBS DNA
169 | QTFG | ≤ 0.2
170 | QTAY | 0.306
171 | SPYR | ≤ 0.2
172 | SHAM | ≤ 0.2
173 | QYNA | 0.269
174 | QYKA | 0.531
175 | QYVA | ≤ 0.2
176 | QYYA | 0.271
177 | QYDA | ≤ 0.2
178 | QYRA | 0.558
179 | QPFC | ≤ 0.2
180 | FPTR | ≤ 0.2
181 | KLDM | ≤ 0.2
182 | RCSY | ≤ 0.2
183 | RRHY | 0.452
184 | RRSY | 0.393
185 | RRAY | 0.405
186 | RPQY | ≤ 0.2
187 | RCQY | ≤ 0.2
188 | RSHY | ≤ 0.2
189 | RRQY | 0.525
190 | RCHY | 0.215
191 | RSSY | ≤ 0.2
192 | RCAY | ≤ 0.2

Row | Variant | one-hybrid fitness for binding NBS DNA
193 | RRFY | 0.314
194 | SRQM | ≤ 0.2
195 | LMKG | ≤ 0.2
196 | SMNN | ≤ 0.2
197 | YTVM | ≤ 0.2
198 | DLVK | ≤ 0.2
199 | HQPS | ≤ 0.2
200 | VMQT | ≤ 0.2
201 | SRLY | ≤ 0.2
202 | RIDV | ≤ 0.2
203 | AWTG | ≤ 0.2
204 | PYAQ | ≤ 0.2
205 | HRAG | ≤ 0.2
206 | RNYQ | ≤ 0.2
207 | RCNY | 0.221
208 | RRRY | 0.798
209 | RRDY | 0.306
210 | RRYY | 0.349
211 | RCRY | 0.363
212 | RRNY | 0.589
213 | WRPY | ≤ 0.2
214 | LPLQ | ≤ 0.2
215 | QRVR | 0.839
216 | QWKR | 0.356

Row | Variant | one-hybrid fitness for binding NBS DNA
217 | QRKR | 1.08
218 | NRKR | 0.309
219 | YQNG | ≤ 0.2
220 | TVTR | ≤ 0.2
221 | LWNE | ≤ 0.2
222 | YAMR | ≤ 0.2
223 | YPHD | ≤ 0.2
224 | LNNS | ≤ 0.2
225 | RSGW | ≤ 0.2
226 | YQIT | ≤ 0.2
227 | RFAL | ≤ 0.2
228 | AGTL | ≤ 0.2
229 | QHKN | 0.427
230 | QHVN | ≤ 0.2
231 | QHKD | ≤ 0.2
232 | QHKP | 0.255
233 | QHKF | 0.297
234 | QHYQ | ≤ 0.2
235 | QHKG | 0.345
236 | QHKS | 0.655
237 | QHKH | 0.546
238 | QHKQ | 0.404
239 | QHVQ | 0.283
240 | QHDH | ≤ 0.2

Row | Variant | one-hybrid fitness for binding NBS DNA
241 | KHEE | ≤ 0.2
242 | SFKI | ≤ 0.2
243 | QVDA | ≤ 0.2
244 | RIMY | ≤ 0.2
245 | HVLC | ≤ 0.2
246 | GDVT | ≤ 0.2
247 | GYMF | ≤ 0.2
248 | QQLD | ≤ 0.2
249 | QQES | 0.23
250 | QQLN | ≤ 0.2
251 | QQRT | 0.8
252 | QQEI | ≤ 0.2
253 | NQRT | ≤ 0.2
254 | QQLT | 0.45
255 | QQWC | ≤ 0.2
256 | KQWT | ≤ 0.2
257 | KQRT | 0.225
258 | QQWT | 0.44
259 | QQET | 0.371
260 | FLTY | ≤ 0.2
261 | KTPC | ≤ 0.2
262 | PLQH | ≤ 0.2
263 | TATP | ≤ 0.2
264 | MRTF | ≤ 0.2

Row | Variant | one-hybrid fitness for binding NBS DNA
265 | QQGD | ≤ 0.2
266 | QQQT | 0.449
267 | QQHM | ≤ 0.2
268 | QQQY | 0.247
269 | DQYT | ≤ 0.2
270 | QQYT | 0.473
271 | QQGM | 0.202
272 | QQHC | ≤ 0.2
273 | QQGT | 0.475
274 | QQHT | 0.535
275 | QQQM | ≤ 0.2
276 | SAFG | ≤ 0.2
277 | IKRQ | ≤ 0.2
278 | STKR | 0.254
279 | FDSL | ≤ 0.2
280 | VKGK | ≤ 0.2
281 | DTSI | ≤ 0.2
282 | QQSD | ≤ 0.2
283 | QQST | 0.516
284 | QQCT | 0.528
285 | QQSP | ≤ 0.2
286 | QQCN | ≤ 0.2
287 | QQCS | 0.356
288 | QYLD | ≤ 0.2

Row | Variant | one-hybrid fitness for binding NBS DNA
289 | QYKL | 0.246
290 | QYVY | ≤ 0.2
291 | QYLN | ≤ 0.2
292 | QYFY | ≤ 0.2
293 | QYGY | ≤ 0.2
294 | QYDY | ≤ 0.2
295 | QYKN | 0.366
296 | QYRY | 0.486
297 | QYKE | 0.213
298 | QYKY | 0.479
299 | QYLT | 0.383
300 | VANF | ≤ 0.2
301 | NCLY | ≤ 0.2
302 | QFRV | ≤ 0.2
303 | SHNY | ≤ 0.2
304 | QQPF | ≤ 0.2
305 | TSAQ | ≤ 0.2
306 | HDDG | ≤ 0.2
